According to PubChem BioAssay (NCI):
About 83,000 compounds went through this panel and 20% of them were active in at least one assay; those are over-represented in the sample as a whole.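 The test compound was applied at a single concentration to cells in 96-well plates for 48 hours, and percent growth was recorded.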 Activity calls are given as the source filed them.

Each compound was assayed on OVCAR-5 ovarian (assay: NCI-60 one-dose screen, 48 h (100 = growth as untreated, 0 = no growth, -100 = all killed)). Details: 10 µM.
Procedure: Growth inhibition of the OVCAR-5 human tumor cell line is measured as a screen for anti-cancer activity. Cells are grown in 96 well plates and exposed to the test compound for 48 hours. Compounds are tested at a single concentration, which is 10^-5 M for most compounds. The reported endpoint is percent growth (GI% or GIPRCNT), where numbers from 0 - 100% represent growth inhibition, and numbers from -100% - 0 represent cell death. For example, a value of 40 represents 60% growth inhibition. A value of 0 means no net growth occurred over the course of the experiment. A value of -40 indicates 40% of cells at the beginning of the experiment died by the end of the experiment. A value of -100 means all cells are dead at the end of the experiment.
NCI-60 Human Tumor Cell Lines Screen was performed using the standard one-dose NCI protocol, which is described in more detail at https://dtp.cancer.gov/discovery_development/nci-60/default.htm.
Compounds with GIPRCNT values below 10 were considered active. Activity score was based on GIPRCNT using the following formula: […]
Score is 0 for GIPRCNT values of 100 or above, 50 for GIPRCNT values of 0, and 100 for GIPRCNT values of -100.

Structure (SMILES)	growth
CN(C)CCN(Cc1ccccc1)c1ccc2ccccc2n1	95% (inactive)
Nc1cc(-c2ccncc2)c[nH]c1=O	98.8% (inactive)
COc1cc2cc(Oc3ccc(NC(=O)c4ccc(Cl)c(C(F)(F)F)c4)cc3)c(C)nc2cc1OC	51.3% (inactive)
O=C1c2ccccc2C(=O)c2c1ccc(C(Br)Br)c2Cl	104% (inactive)
CCCCCCCCCCOC(c1ccccc1)c1ccccc1	88.7% (inactive)
CCn1c(CSc2nc3ccccc3c(=O)n2CCc2ccccc2)n[nH]c1=S	91.9% (inactive)
COc1cc2c(cc1NC(=O)C(Cl)Cl)-c1ccc(NC(=O)C(Cl)Cl)cc1C2	10.2% (inactive)
IC(I)I	94.1% (inactive)
O=C(Nc1ccc(OS(=O)(=O)c2ccccc2)cc1)C1CCCCC1	100% (inactive)
Cc1cc(C)nc(NS(=O)(=O)c2ccc(Nc3nc4nc(NCc5ccccc5)nc(-c5ccc(O)cc5)c4c(=O)[nH]3)cc2)n1	45.2% (inactive)
CN(C)CCOc1ccccc1NC1=C(Cl)C(=O)C(Nc2ccccc2OCCN(C)C)=C(Cl)C1=O	109% (inactive)
COc1ccc(CCN2CCC(Nc3nc4ccccc4n3Cc3ccc(F)cc3)CC2)cc1	34.5% (inactive)
Nc1nc(N)c(N)c(Nc2ccc(CCO)cc2)n1	111% (inactive)
Cn1c2ccccc2c2c3[nH][nH]c(=O)c3c3c4ccccc4[nH]c3c21	62.6% (inactive)
O=C1NC(=O)c2c(CCCSc3nc4ccccc4c(=O)n3CCc3ccccc3)cccc21	102% (inactive)
CC1/C=C/C=C/C=C/C=C/C=C/C=C/C=C/C(O[C@@H]2O[C@H](C)[C@H](O)[C@@H](O)[C@@H]2N)CC(O)C(C(=O)O)C(O)CC(=O)CC(O)CC(O)CC(O)CC(=O)CCCC(=O)CC(=O)OC1C(C)CC(C)C(O)CC(=O)c1ccc(N)cc1 (stereo not given in full)	-98.9% (active)
CN(C)CCOc1ccc(-c2nc3sccn3c2-c2ccnc(S(C)(=O)=O)n2)cc1	107% (inactive)
CC(=O)N[C@H](C(=O)N[C@@H](CCCNC(=N)N)C(=O)N[C@@H](CCCCN)C(=O)N[C@@H](CCCNC(=N)N)C(=O)N[C@]1(C)CCC/C=C\CCC[C@@](C)(C(=O)N[C@@H](CC(C)C)C(=O)N[C@@H](CC(C)C)C(=O)N[C@@H](CCC(N)=O)C(=O)N[C@@H](CCC(=O)O)C(=O)N[C@@H](CCCNC(=N)N)C(=O)N[C@@H](CCC(=O)O)C(=O)N[C@@H](CC(C)C)C(=O)N[C@H](C(=O)N[C@@H](CCC(=O)O)C(N)=O)C(C)C)NC(=O)[C@H](CCCNC(=N)N)NC(=O)[C@H](CC(C)C)NC1=O)C(C)C	111% (inactive)
CN(C)CCOc1cccc(NC2=C(Cl)C(=O)C(Nc3cccc(OCCN(C)C)c3)=C(Cl)C2=O)c1	-53.9% (active)
CC(=O)OC1CC2C(C)(C)CCC[C@]2(C)C2=C1C(O)=C(C(C)C)C(=O)C2=O (stereo not given in full)	-39.3% (active)

Structure (SMILES)	growth
CCN(CC)CCOc1cccc2c1C(=O)c1cccc(OCCN(CC)CC)c1C2=O	55.5% (inactive)
CCN1CCN(CCC(=O)Nc2cccc(-n3cc(-c4ccncc4)c(-c4ccc(Cl)c(OC)c4)n3)c2)CC1	37.6% (inactive)
Clc1nc2ccccc2cc1Cn1nnc(Cc2ccccc2)n1	104% (inactive)
NC(CSC(c1ccccc1)(c1ccccc1)c1cccc2ccccc12)C(=O)O (stereo not given)	101% (inactive)
O=C(CCCNC(=O)c1nc(-c2ccccc2)n(-c2ccccc2)n1)NO	118% (inactive)
Cc1cc(O)ccc1C1=NN(c2ccc(S(C)(=O)=O)cc2)C(=O)CC1	98.1% (inactive)
COc1cc(/C=C/c2cc(/C=C/c3ccc(O)c(OC)c3)n(C(=O)Nc3ccccc3Cl)n2)ccc1O	13.2% (inactive)
C/C(=N\O)c1ccc(NC(=O)CSc2nnc(-c3ccccc3)n2-c2ccccc2)cc1	86.2% (inactive)
Nc1cc(Br)c(-c2nn3c(CCC(=O)c4nc5ccccc5[nH]4)nnc3s2)c(Br)c1	122% (inactive)
COc1cc(C2C(C#N)=C(N)Oc3cc(O)ccc32)cc(OC)c1OC (stereo not given)	35.5% (inactive)
O=C(CCCSc1nc(-c2ccccc2)cc(-c2ccc(Cl)cc2)n1)NO	9.63% (active)
O=C(Nc1ccc(NS(=O)(=O)c2ccc(F)cc2)cc1)C12CC3CC(CC(C3)C1)C2	97.1% (inactive)
CC[C@@H](C(=O)[C@@H](C)[C@@H](O)[C@H](C)[C@@H]1O[C@@H]([C@@H](CC)C(=O)O)CC[C@@H]1C)C1O[C@]2(C=CC(=O)[C@]3(CC[C@@](C)([C@H]4CC[C@](O)(CC)[C@H](C)O4)O3)O2)[C@H](C)C[C@@H]1C (stereo not given in full)	56.1% (inactive)
c1ccc(CCCCc2ccc3ccccc3n2)cc1	97.9% (inactive)
Cc1ccc(C2=NN(c3ccc(S(C)(=O)=O)cc3)C(=O)CC2)cc1	53.1% (inactive)
NS(=O)(=O)Oc1ccc(NC(=O)C2CCCCCC2)cc1	98.4% (inactive)
Cc1noc(C)c1CSc1ccccc1C(=O)N1CCN(c2cccc(C(F)(F)F)c2)CC1	88.1% (inactive)
COc1cc(Cc2cc(-c3ccccc3)n[nH]c2=O)cc(OC)c1OC	93.1% (inactive)
C=CCn1c(SCC(=O)Nc2ccc(C(=O)/C=C/c3ccc(OC)cc3)cc2)nnc1-c1ccc(OC)c(OC)c1	110% (inactive)
COc1ccc(-c2csc(NC(=O)c3ccc(Cc4n[nH]c(=O)c5cccnc45)cc3)n2)cc1	95% (inactive)
